Source: ChEMBL document CHEMBL4303122, “Identification of potential treatments for COVID-19 through artificial intelligence-enabled phenomic analysis of human cells infected with SARS-CoV-2” (2020)
The full ranking holds about 1,600 compounds; the median of “Hit score” is about 0.13, and the highest 2% start at about 0.46. The full list was thinned out, with the highest values kept by preference.

These compounds were tested on SARS-CoV-2 (assay: Antiviral activity against SARS-CoV-2 (USA-WA1/2020 strain) measured by imaging in HRCE cells at MOI 0.4 after 96 hrs (reported as hit score from 0-1 for on-disease vs off-disease activity: scores >0.6 considered hits)).
Format: functional, Homo sapiens
With `CO[C@H]1C[C@@H]2CC[C@@H](C)[C@@](O)(O2)C(=O)C(=O)N2CCCC[C@H]2C(=O)O[C@H]([C@H](C)C[C@@H]2CC[C@H](n3cnnn3)[C@H](OC)C2)CC(=O)[C@H](C)/C=C(\C)[C@@H](O)[C@@H](OC)C(=O)[C@H](C)C[C@H](C)/C=C/C=C/C=C/1C` [ZOTAROLIMUS] the Hit score was 0.6315.
For `CC[C@]1(O)C[C@H]2CN(CCc3c([nH]c4ccccc34)[C@@](C(=O)OC)(c3cc4c(cc3OC)N(C=O)[C@H]3[C@@](O)(C(=O)OC)[C@H](OC(C)=O)[C@]5(CC)C=CCN6CC[C@]43[C@@H]65)C2)C1` [VINCRISTINE], the Hit score was 0.4904.
`Cc1nc2ccccc2n1Cc1ccc(Cl)cc1` [CHLORMIDAZOLE] showed a Hit score of -0.04269.
Compound `CC[C@]12CCCN3CCc4c(n(c5ccccc45)C(=O)C1)[C@@H]32` [VINBURNINE] has a Hit score of 0.1621.
For `O=C(O)COCCN1CCN([C@H](c2ccccc2)c2ccc(Cl)cc2)CC1` [LEVOCETIRIZINE], the Hit score was -0.05445.
`Cc1ccc2c(c1)[C@]13CCCC[C@@H]1[C@H](C2)N(C)CC3` [DIMEMORFAN] gave a Hit score of 0.08461.
Work on `CC(=O)c1c(C)c2cnc(Nc3ccc(N4CCNCC4)cn3)nc2n(C2CCCC2)c1=O` [PALBOCICLIB] yielded a Hit score of 0.007482.
`C[C@]12CC[C@@H]3c4ccc(O)cc4CC[C@H]3[C@@H]1CC[C@@H]2OC(=O)CCC1CCCC1` [ESTRADIOL CYPIONATE] gave a Hit score of 0.1681.
Work on `CC1=C(C)C(=O)C(CCCCCCCCCC[P+](c2ccccc2)(c2ccccc2)c2ccccc2)=CC1=O` yielded a Hit score of 0.06177.
Work on `CCCCCCOC(=O)CCC(=O)CN` [HEXAMINOLEVULINATE] yielded a Hit score of 0.1128.
In the case of `Cc1ccc(NC(=O)C2(c3ccc4c(c3)OC(F)(F)O4)CC2)nc1-c1cccc(C(=O)O)c1` [LUMACAFTOR], the Hit score is reported as 0.04797.
`COC(=O)OCOc1c2n(ccc1=O)N([C@@H]1c3ccccc3SCc3c1ccc(F)c3F)[C@@H]1COCCN1C2=O` [BALOXAVIR MARBOXIL] showed a Hit score of 5.7e-05.
For `CC(C)(C)NCC(O)c1cc(Cl)c(N)c(C(F)(F)F)c1` (stereo not drawn) [MABUTEROL], the Hit score was -0.1589.
Work on `C=C1/C(=C\C=C2/CCC[C@]3(C)[C@@H]([C@H](C)CC[C@@H](O)C(C)C)CC[C@@H]23)C[C@@H](O)C[C@@H]1O` [TACALCITOL] yielded a Hit score of 0.4469.
Work on `Brc1ccc(NC2C3CC4CC(C3)CC2C4)cc1` (stereo not given) yielded a Hit score of 0.3495.
With `O=C(Nc1cc(Cl)cc(Cl)c1O)c1c(O)c(Cl)cc(Cl)c1Cl` [OXYCLOZANIDE] the Hit score was 0.1882.
`CCCCCCC(=O)O[C@H]1CC[C@H]2[C@@H]3CCC4=CC(=O)CC[C@]4(C)[C@H]3CC[C@]12C` [TESTOSTERONE ENANTHATE] was tested, and the Hit score was 0.1237.
`CN(C(=O)C(Cl)Cl)c1ccc(O)cc1` [DILOXANIDE] was tested, and the Hit score was -0.0329.
Work on `COC(=O)N[C@H](C(=O)N1CCC[C@H]1c1nc(-c2ccc3c(c2)O[C@@H](c2ccccc2)n2c-3cc3cc(-c4c[nH]c([C@@H]5CCCN5C(=O)[C@@H](NC(=O)OC)C(C)C)n4)ccc32)c[nH]1)C(C)C` [ELBASVIR] yielded a Hit score of -0.03781.
`Cc1nc(NC(=O)N2CCC[C@H]2C(N)=O)sc1-c1ccnc(C(C)(C)C(F)(F)F)c1` [ALPELISIB] was tested, and the Hit score was 0.6194.
`COc1ccc2c(O[C@@H]3C[C@H]4C(=O)N[C@]5(C(=O)NS(=O)(=O)C6CC6)C[C@H]5/C=C\CCCCN(C)C(=O)[C@@H]4C3)cc(-c3nc(C(C)C)cs3)nc2c1C` showed a Hit score of 0.1824.
With `O=[N+]([O-])c1cncn1CCN1CCOCC1` [NIMORAZOLE] the Hit score was 0.1444.
`C[C@H]1c2cccc(O)c2C(=O)C2=C(O)[C@]3(O)C(=O)C(C(N)=O)=C(O)[C@@H](N(C)C)[C@@H]3[C@@H](O)[C@@H]21.O` [DOXYCYCLINE] gave a Hit score of -0.02175.
For `COc1ccccc1OC(=O)c1ccccc1OC(C)=O` [GUACETISAL], the Hit score was 0.1414.
With `CC(C)NCC(O)COc1cccc2ccccc12` (stereo not given) [PROPRANOLOL] the Hit score was 0.3664.
`CCCCCCCC/C=C/CCCCCCCC(=O)OC[C@H]1O[C@@H](n2ccc(N)nc2=O)C(F)(F)[C@@H]1O` [GEMCITABINE ELAIDATE] was tested, and the Hit score was 0.08488.
For `CC(CCC(=O)O)[C@H]1CCC2C3C[C@H](O)[C@@H]4C[C@H](O)CC[C@]4(C)C3CC[C@@]21C` (stereo not given in full), the Hit score was 0.1858.
`C[C@]1(Cn2ccnn2)[C@H](C(=O)O)N2C(=O)C[C@H]2S1(=O)=O` [TAZOBACTAM] showed a Hit score of 0.04532.
`Cc1cc(S(=O)(=O)[O-])c2c(C)ccc(C(C)C)cc1-2.[Na+]` [SODIUM GUALENATE] was tested, and the Hit score was 0.2044.
Work on `C[C@]12CC[C@H](O)CC1=CC[C@@H]1[C@@H]2CC[C@]2(C)C(c3cccnc3)=CC[C@@H]12` [ABIRATERONE] yielded a Hit score of 0.3975.
`N#Cc1cc2c(cc1[N+](=O)[O-])=NC(=O)C(=O)N=2` gave a Hit score of 0.1284.
`C=CCN1CC[C@]23c4c5ccc(O)c4O[C@H]2[C@@H](OCCOCCOCCOCCOCCOCCOCCOC)CC[C@@]3(O)[C@H]1C5` [NALOXEGOL] gave a Hit score of 0.106.
With `COC(=O)N[C@H](C(=O)N1CCC[C@H]1c1ncc(-c2ccc(-c3ccc(-c4cnc([C@@H]5CCCN5C(=O)[C@@H](NC(=O)OC)C(C)C)[nH]4)cc3)cc2)[nH]1)C(C)C` the Hit score was -0.06011.
Work on `Nc1cccc2c(=O)[nH][nH]c(=O)c12.[Na+]` yielded a Hit score of 0.2367.
With `CC(C)(C)NCC(O)COc1cc(Cl)ccc1Cl` (stereo not drawn) [CLORANOLOL] the Hit score was 0.4962.
In the case of `CCOc1nc2cccc(C(=O)O)c2n1Cc1ccc(-c2ccccc2-c2noc(=O)[nH]2)cc1` [AZILSARTAN], the Hit score is reported as 0.1513.
Work on `CC/C=C\C/C=C\C/C=C\C/C=C\C/C=C\CCCC(=O)O` [ICOSAPENT] yielded a Hit score of 0.1484.
`Cl.OC(CNCC(O)C1CCc2cc(F)ccc2O1)C1CCc2cc(F)ccc2O1` (stereo not given) [NEBIVOLOL HYDROCHLORIDE] showed a Hit score of 0.4783.
For `Cn1cnc2c(F)c(Nc3ccc(Br)cc3F)c(C(=O)NOCCO)cc21` [BINIMETINIB], the Hit score was 0.0233.
For `C[C@@H](O)[C@H]1C(=O)N2C(C(=O)O)=C([C@H]3CCCO3)S[C@H]12` [FAROPENEM], the Hit score was 0.1823.
`CO[C@H]1C(=O)[C@]2(C)[C@@H](OC)C[C@H]3OC[C@@]3(OC(C)=O)[C@H]2[C@H](OC(=O)c2ccccc2)[C@]2(O)C[C@H](OC(=O)[C@H](O)[C@@H](NC(=O)OC(C)(C)C)c3ccccc3)C(C)=C1C2(C)C` [CABAZITAXEL] was tested, and the Hit score was -0.8282.
In the case of `CC1(C)S[C@@H]2[C@H](NC(=O)Cc3ccccc3)C(=O)N2[C@H]1C(=O)O` [PENICILLIN G], the Hit score is reported as 0.164.
In the case of `N[C@@H]1[C@H]2CN(c3nc4c(cc3F)c(=O)c(C(=O)O)cn4-c3ccc(F)cc3F)C[C@@H]12` [TROVAFLOXACIN], the Hit score is reported as 0.134.
Work on `CC(C)/N=c1\cc2n(-c3ccc(Cl)cc3)c3ccccc3nc-2cc1Nc1ccc(Cl)cc1` [CLOFAZIMINE] yielded a Hit score of 0.5936.
`CO[C@H]1/C=C/O[C@@]2(C)Oc3c(C)c(O)c4c(O)c(cc(O)c4c3C2=O)NC(=O)/C(C)=C\C=C\[C@H](C)[C@H](O)[C@@H](C)[C@@H](O)[C@@H](C)[C@H](OC(C)=O)[C@@H]1C` [RIFAMYCIN] was tested, and the Hit score was 0.1815.
With `CC1(C)S[C@@H]2[C@H](NC(=O)[C@H](NC(=O)N3CCN(S(C)(=O)=O)C3=O)c3ccccc3)C(=O)N2[C@H]1C(=O)O` [MEZLOCILLIN] the Hit score was 0.1621.
Work on `C/C=C/C[C@@H](C)[C@@H](O)[C@H]1C(=O)N[C@@H](CC)C(=O)N(C)CC(=O)N(C)[C@@H](CC(C)C)C(=O)N[C@@H](C(C)C)C(=O)N(C)[C@@H](CC(C)C)C(=O)N[C@@H](C)C(=O)N[C@H](C)C(=O)N(C)[C@@H](CC(C)C)C(=O)N(C)[C@@H](CC(C)C)C(=O)N(C)[C@@H](C(C)C)C(=O)N1C` [CYCLOSPORINE] yielded a Hit score of 0.07198.
For `COc1ccccc1OCC(O)CO` (stereo not given) [GUAIFENESIN], the Hit score was 0.2008.
`CCCCCCCCCCCCCCCC(=O)O[C@@H]1[C@@H](O)[C@@H](O)[C@@H]([C@H](NC(=O)[C@@H]2C[C@@H](CCC)CN2C)[C@H](C)Cl)O[C@@H]1SC` [CLINDAMYCIN PALMITATE] gave a Hit score of 0.1881.
With `C=CCNc1nc(NCC=C)nc(N2CCN(C(c3ccc(F)cc3)c3ccc(F)cc3)CC2)n1` [ALMITRINE] the Hit score was 0.7206.
Work on `COc1cc2c(Oc3ccc4[nH]c(C)cc4c3F)ccnc2cc1OCC1(N)CC1` [CATEQUENTINIB] yielded a Hit score of 0.165.
In the case of `CO[C@]12C[C@@H](COC(=O)c3cncc(Br)c3)CN(C)[C@@H]1Cc1cn(C)c3cccc2c13` [NICERGOLINE], the Hit score is reported as 0.1321.
With `CC(=O)O[C@]1(C(C)=O)CC[C@H]2[C@@H]3C=C(C)C4=CC(=O)CC[C@@H]4[C@H]3CC[C@@]21C` [NOMEGESTROL ACETATE] the Hit score was 0.2782.
With `N=C(N)c1ccc(/C=C/c2ccc(C(=N)N)cc2O)cc1` [HYDROXYSTILBAMIDINE] the Hit score was 0.4886.
`CC(C)(C)NCC(O)c1ccccc1Cl` (stereo not drawn) [TULOBUTEROL] gave a Hit score of -0.01366.
For `C[C@H](CCC(=O)O)[C@H]1CC[C@H]2[C@@H]3[C@@H](O)C[C@@H]4C[C@H](O)CC[C@]4(C)[C@H]3CC[C@]12C` [URSODIOL], the Hit score was 0.2784.
Work on `CCC(C)(C)C(=O)O[C@H]1C[C@@H](C)C=C2C=C[C@H](C)[C@H](CC[C@@H]3C[C@@H](O)CC(=O)O3)[C@H]21` [SIMVASTATIN] yielded a Hit score of 0.1206.
For `OC[C@H]1O[C@@](CO)(O[C@H]2O[C@H](CO)[C@@H](O)[C@H](O)[C@H]2O)[C@@H](O)[C@@H]1O` [SUCROSE], the Hit score was 0.09545.
`Cc1oc(=O)oc1COC(=O)C1=C([C@H]2CCCO2)S[C@@H]2[C@@H]([C@@H](C)O)C(=O)N12` [FAROPENEM MEDOXOMIL] gave a Hit score of 0.000691.
Compound `CN1[C@@H]2CC[C@H]1C[C@@H](OC(=O)[C@H](CO)c1ccccc1)C2` [HYOSCYAMINE] has a Hit score of 0.0469.
`Oc1c(Cl)cc(Cl)c(Cl)c1Cc1c(O)c(Cl)cc(Cl)c1Cl` [HEXACHLOROPHENE] was tested, and the Hit score was 0.5286.
`CNC(=O)c1cc(Oc2ccc(NC(=O)Nc3ccc(Cl)c(C(F)(F)F)c3)cc2)ccn1` [SORAFENIB] was tested, and the Hit score was 0.2484.
Compound `CC(C)NCC(O)COc1ccc(COCCOC(C)C)cc1` (stereo not given) [BISOPROLOL] has a Hit score of 0.1972.
For `O=C(O)c1cc2ccccc2c(Cc2c(O)c(C(=O)O)cc3ccccc23)c1O` [PAMOIC ACID], the Hit score was 0.0734.
With `CC(C)(C)CC(C)(C)c1ccc(OCCOCC[N+](C)(C)Cc2ccccc2)cc1` [BENZETHONIUM] the Hit score was 0.03086.
